In all, about 16,000 compounds went through this assay and about 120 (0.75%) were called active. Not shown: some 4% with an inconclusive outcome. The call rests on the fitted dose curve; in most records, active means well fitted inhibition curve with a large enough effect; inconclusive means small, poorly fitted or top-dose-only effect; inactive means no such curve, though single readings can be large or run the other way. Many of the other results were omitted from the sample, so actives are more common in it than they were. The source holds several records for some structures; these can differ, active in one and inactive in another.
biological target: Rap guanine nucleotide exchange factor 3 (Homo sapiens) (UniProt O95398); assay: Validation qHTS for antagonist of cAMP-regulated guanine nucleotide exchange factor 3 (EPAC1); conditions: EPAC1 Rap1B-BODIPY-GDP exchange, fluorescence; series mostly up to 150 µM; activity change, negative = inhibition: at the top concentration; further: nearly all actives have a fitted effect of over 75% in size
Sequence (O95398 whole entry, looked up): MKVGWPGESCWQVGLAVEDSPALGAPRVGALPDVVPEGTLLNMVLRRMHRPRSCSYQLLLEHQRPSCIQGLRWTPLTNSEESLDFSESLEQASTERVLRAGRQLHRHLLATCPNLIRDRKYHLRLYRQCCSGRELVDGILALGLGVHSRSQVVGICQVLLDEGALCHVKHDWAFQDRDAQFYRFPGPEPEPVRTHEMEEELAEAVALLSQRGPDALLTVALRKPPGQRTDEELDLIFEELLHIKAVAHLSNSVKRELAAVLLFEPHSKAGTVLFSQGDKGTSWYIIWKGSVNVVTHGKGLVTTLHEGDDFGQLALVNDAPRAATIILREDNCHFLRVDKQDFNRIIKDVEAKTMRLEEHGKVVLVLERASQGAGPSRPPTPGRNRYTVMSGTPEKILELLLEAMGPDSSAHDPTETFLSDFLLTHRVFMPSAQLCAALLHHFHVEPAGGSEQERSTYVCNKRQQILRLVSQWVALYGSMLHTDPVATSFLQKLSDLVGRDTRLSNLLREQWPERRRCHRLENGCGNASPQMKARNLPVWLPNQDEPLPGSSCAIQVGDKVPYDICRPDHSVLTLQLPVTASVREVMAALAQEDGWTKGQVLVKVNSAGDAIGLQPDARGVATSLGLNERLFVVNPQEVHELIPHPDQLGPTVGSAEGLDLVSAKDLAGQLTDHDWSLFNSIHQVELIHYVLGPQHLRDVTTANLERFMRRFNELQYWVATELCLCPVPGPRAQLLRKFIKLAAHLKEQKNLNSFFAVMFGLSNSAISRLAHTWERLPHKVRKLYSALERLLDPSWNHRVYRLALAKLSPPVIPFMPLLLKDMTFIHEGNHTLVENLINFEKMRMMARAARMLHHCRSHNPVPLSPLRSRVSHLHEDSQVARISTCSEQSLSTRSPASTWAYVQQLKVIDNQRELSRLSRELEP
Description: Assay Provider (PI): Xiaodong Cheng Ph.D.
The University of Texas Medical Branch, […], TX
In multi-cellular eukaryotic organisms, the effects of cAMP are transduced by two ubiquitously-expressed intracellular cAMP receptors, the classic protein kinase A/cAMP-dependent protein kinase (PKA/cAPK) and the more recently discovered exchange protein directly activated by cAMP/cAMP-regulated guanine nucleotide exchange factor (EPAC/cAMP-GEF). Both PKA and EPAC are ubiquitously expressed in all tissues, and an increase in intracellular cAMP levels will lead to the activation of both PKA and EPAC. Therefore, careful dissections of the individual role and relative contribution of EPAC and PKA within the overall cAMP signaling in various model systems are critical for further elucidating the mechanism of cAMP signaling. To date no EPAC-specific antagonists and agonist, as well as isoform-specific agonists have been reported, and developing EPAC-specific pharmacological probes to determine the physiological functions that EPAC play in the overall cAMP-mediated signaling remains a major challenge within the research field. Furthermore, identified regulators of EPAC may lead to new mechanism-based therapeutic strategies specifically targeting the EPAC / cAMP-signaling components as EPAC has been implicated to play important roles in major human pathological conditions such as diabetes, heart disease, and cancer.
This qHTS will be used to screen the Molecular Libraries Small Molecule Repository (MLSMR) as a concentration-titration series using the NCGC unique quantitative screening (qHTS) platform to find activators for EPAC1. In addition, this assay will also be used as a counterscreen for the EPAC2 qHTS. This fluorescent based assay is developed and validated for EPAC1 that measures exchange using EPAC effector Rap1 complex with BODIPY-GDP, a GDP analog with a tethered fluorophores. Activators are identified by monitoring the change in fluorescence signal as the exchanged free BODIPY-GDP has a reduced fluorescence compared to Rap1-bound BODIPY-GDP. Increase in signal (activation) is the desired outcome for the EPAC1 agonist while no activity in this assay is desired for the EPAC2 agonist counterscreen.
[1] de Rooij, J., Zwartkruis, F. J., Verheijen, M. H., Cool, R. H., Nijman, S. M., Wittinghofer, A., and Bos, J.L. (1998) Nature 396, 474-477.
Briefly, three uL of reagents (100 nM EPAC1, 250 nM RAP1B-BODIPY-GDP, 50 uM GDP) were dispensed into a 1536-well Greiner black solid-bottom medium binding assay plate. Controls and test compounds (23 nL) were transferred to the plate via a Kalypsys pin tool equipped with a 1536-pin array. The plates were centrifuged at 1,000 rpm for 15 seconds followed by 5 minute incubation at room temperature. The assay plates were read at 5 minute intervals for 30 minutes in the ViewLux plate reader using 480nm excitation and 540nm emission filters. The results were normalized to the […] positive control ATA and DMSO.
Potency means the concentration at half of the fitted maximal effect.

SMILES	activity change, negative = inhibition	Potency
O=C(N[C@H]1N=C(c2ccccc2F)c2cccc3c2N(CC3)C1=O)c1cc2ccccc2[nH]1	-25% (inactive)	
CCOC(=O)[C@]12Cc3cc(OC)ccc3[C@H]1N(Cc1ccccc1)C(=O)c1cc(F)c(F)cc12	-17% (inactive)	
O=C1CC[C@@]2(O)C3Cc4ccc(O)c5c4C2(CCN3CC2CC2)[C@H]1O5 (stereo not given in full)	2.27% [at 75.8 µM] (inactive)	
CC[C@]1(O)CC(O[C@@H]2CC(N(C)C)C(O)C(C)O2)c2c(cc3c(c2O)C(=O)c2c(O)cccc2C3=O)C1C(=O)OC (stereo not given in full)	2.61% (inactive)	
O=c1oc2ccccc2c(O)c1Cc1c(O)c2ccccc2oc1=O		inactive
CC(C)C1C(=O)N2CCC[C@H]2[C@]2(O)O[C@](NC(=O)[C@@H]3C=C4c5cccc6[nH]cc(c56)C[C@H]4N(C)C3)(C(C)C)C(=O)N12 (stereo not given in full)	37.4% (inactive)	
CC(=O)OC1CC(OC(C)=O)[C@]2(C)C(CC(OC(C)=O)[C@]3(C)C2CC[C@@]2(C)C(c4ccoc4)C[C@H]4O[C@]432)C1(C)C (stereo not given in full)	7.6% (inactive)	
N#CN	7.44% (inactive)	
CCOCN(C(=O)CCl)c1c(C)cccc1CC	14.4% (inactive)	
Cn1cccc1-c1cccnc1	38% (inactive)	
O=C1OC(c2ccc(O)c(S(=O)(=O)O)c2)(c2ccc(O)c(S(=O)(=O)O)c2)c2c(Br)c(Br)c(Br)c(Br)c21		14.1 µM (active)
COc1c2c(c(CC=C(C)C)c3oc(=O)c(-c4ccc(O)cc4)c(O)c13)OC(C)(C)C=C2	-16.9% (inactive)	
O=c1oc2ccccc2c(O)c1C(c1ccccc1O)c1c(O)c2ccccc2oc1=O	22% (inactive)	
CNc1ccccc1C(=O)O	17.1% (inactive)	
O=c1oc2ccccc2c(O)c1C(CC(O)c1ccc(-c2ccc(Br)cc2)cc1)c1ccccc1 (stereo not given)		100 µM (active)
CC(CC(C#N)(c1ccccc1)c1ccccc1)N(C)C (stereo not given)	12.7% [at 320 µM] (inactive)	
CC1Cc2ccccc2CN1 (stereo not given)	13.3% (inactive)	
CCC(=O)O[C@H]1[C@@H](N2CCCCC2)C[C@H]2[C@@H]3CC[C@H]4C[C@H](OC(C)=O)[C@@H](N5CCCCC5)C[C@]4(C)[C@H]3CC[C@@]21C	13.2% (inactive)	
N#CC(C#N)=Cc1ccc(O)c(O)c1		inactive
CCc1cccc(C)c1N(C(=O)CCl)C(C)COC (stereo not given)	1.24% (inactive)	

SMILES	activity change, negative = inhibition	Potency
CC(C)=CCCC1(C)C=Cc2c(O)c3c(c(CC=C(C)C)c2O1)OC12C(=CC4CC1C(C)(C)OC2(C/C=C(/C)C(=O)O)C4O)C3=O (stereo not given)		63.1 µM (active)
COc1cc2c(cc1OC)[C@@H]1C(=O)c3ccc4oc(C(C)C)cc4c3OC1CO2 (stereo not given in full)	3.72% (inactive)	
O=c1ccc2cc(OC3OC(CO)C(O)C(O)C3O)c(O)cc2o1 (stereo not given)	4.95% (inactive)	
O=[N+]([O-])c1ccc(F)c([N+](=O)[O-])c1	2.44% (inactive)	
CC(C)(C)c1cc(O)ccc1O		inactive
CN[C@H]1C[C@@H](N)[C@H](O)[C@@H](O[C@@H]2O[C@H](CO)[C@H](O)[C@@H]3OC4(O[C@H]23)O[C@H](C(N)CO)[C@H](O)[C@H](O)[C@H]4O)[C@@H]1O (stereo not given in full)		inactive
COP(=S)(OC)Oc1ccc(S(N)(=O)=O)cc1	19.3% (inactive)	
O=C1C(I)=CC(=C(c2cc(I)c(O)c(I)c2)c2ccccc2C(=O)O)C=C1I		39.8 µM (active)
CC(C)CCCC1(C)C=Cc2c(O)c3c(c(CCC(C)C)c2O1)OC12C(CC4CC1C(C)(C)OC2(CCC(C)C(=O)O)C4O)C3=O (stereo not given)		70.8 µM (active)
COC(=O)/C(C)=C\CC12OC(C)(C)C3CC(C=C4C(=O)c5c(OC)c6c(c(CC=C(C)C)c5OC431)OC(C)(CCC=C(C)C)C=C6)C2=O (stereo not given)	5.89% (inactive)	
O=[N+]([O-])c1cc(I)c(O)c(I)c1	21.3% (inactive)	
O[C@@H]1CCCC[C@@H]1N1CCC(c2ccccc2)CC1	6.71% (inactive)	
COc1cc(CC(C)N)cc(OC)c1OC (stereo not given)	14.5% [at 320 µM] (inactive)	
CC(Cc1ccc2c(c1)OCO2)NO (stereo not given)	6.99% [at 320 µM] (inactive)	
CC(C)C[C@H]1C(=O)N2CCC[C@H]2[C@]2(O)O[C@](NC(=O)[C@@H]3C[C@@H]4c5cccc6[nH]cc(c56)C[C@H]4N(C)C3)(C(C)C)C(=O)N12	16.7% (inactive)	
NC(=O)[C@H](Cc1ccccc1)NC(=O)[C@H](Cc1c[nH]c2ccccc12)NC(=O)[C@@H]1CCCN1C(=O)[C@@H](N)Cc1ccc(O)cc1	5.24% [at 15.3 µM] (inactive)	
C[N+](C)(C)CCOC(=O)C(O)(c1ccccc1)c1ccccc1	9% (inactive)	
CN(CCC(N)CC(=O)NC1C=CC(n2ccc(N)nc2=O)OC1C(=O)O)C(=N)N (stereo not given)	-1.03% (inactive)	
N#C/C(=C/c1ccc(O)c(O)c1)C(N)=S	2.58% [at 75.8 µM] (inactive)	
O=S(=O)(O)c1cc(O)ccc1O	16.6% [at 75.8 µM] (inactive)	

SMILES	activity change, negative = inhibition	Potency
O=[N+]([O-])c1ccc(O)c([N+](=O)[O-])c1	5.37% (inactive)	
CN(C)CCc1c[nH]c2cccc(O)c12	41% [at 320 µM] (inactive)	
CC(C)=CCCC1(C)C=Cc2c(O)c3c(c(CC=C(C)C)c2O1)OC12C(=CC4CC1C(C)(C)OC2(C/C=C(/C)C(=O)O)C4=O)C3=O (stereo not given)		50.1 µM (active)
O=S(=O)(O)C(F)(F)C(F)(F)C(F)(F)C(F)(F)C(F)(F)C(F)(F)C(F)(F)C(F)(F)F		35.5 µM (active)
CC(=O)O.CC(=O)O.[Cd]	-7.38% (inactive)	
Cl.Cl.Cl.Cl.Cl.Cl.N.N.N.N.NNNNN.NNNNN.O.O.[Ru].[Ru].[Ru]		89.1 µM (active)
O=CN1CC2CC(C1)c1cccc(=O)n1C2 (stereo not given)	18.2% (inactive)	
O=C(Oc1ccccc1)N1CCC2(CC1)CCN(C(c1ccccc1)c1ccccc1)CC2	26.6% (inactive)	
CCC(C)C(=O)c1c(O)c(C)c2oc3c(C)c(O)c(C(=O)C(C)CC)c(O)c3c2c1O (stereo not given)	-18% (inactive)	
O=[N+]([O-])c1cc(O)c(O)c([N+](=O)[O-])c1		79.4 µM (active) and inactive
N#C/C(=C\c1ccc(O)c(O)c1)C(N)=S		89.1 µM (active)
Nc1ccccc1C(=O)O	10.3% (inactive)	
O=S(=O)(O)C(F)(F)C(F)(F)C(F)(F)C(F)(F)F	30.7% [at 320 µM] (inactive)	
CN(C)C1C(=O)C(C(N)=O)=C(O)[C@@]2(O)C(=O)C3=C(O)c4c(O)cccc4[C@](C)(O)C3C(O)C12 (stereo not given in full)	2.85% (inactive)	
ClCCN(CCCl)/C(=C\c1ccccc1)c1ccnc2ccccc12	23.4% (inactive)	
CCOC(=O)C1(c2ccccc2)CCCN(C)CC1 (stereo not given)	17.5% (inactive)	
O=C1C(Cl)=C(Cl)C(=O)C(Cl)=C1Cl		39.8 µM (active)
CC(=O)Oc1c2c(c(CC=C(C)C)c3c1C(=O)C1=CC4CC5C(C)(C)OC(C/C=C(\C)C(=O)O)(C4=O)[C@]15O3)OC(C)(CCC=C(C)C)C=C2 (stereo not given in full)		44.7 µM (active)
C[C@@]12CCC(O)C[C@H]1CCC1C2CC[C@]2(C)C(=O)CCC12 (stereo not given in full)	17.4% (inactive)	
Oc1cc2c(cc1O)[C@H]1c3ccccc3CN[C@H]1CC2		inactive

Reference: PubChem BioAssay AID1645882 (National Center for Advancing Translational Sciences (NCATS), 2021)
